Assay outcomes from PubChem BioAssay.
The list is not random: actives were taken first. Their share in the collection is about 3.5%.
MITF inh: MITF inhibitors, primary screen, biochemical, AlphaScreen, human. AlphaScreen MITF homodimerization, bead proximity signal. Microphthalmia-associated transcription factor (Homo sapiens), O75030. inhibition, % at 2.6 µM. AID 1259374, 2018. 650,000 tested, 0.91% active; in the data active means inhibition above about 50%
FBW7 activator: FBW7 E3 ligase activators, primary screen, biochemical, AlphaScreen, human. F-box/WD repeat-containing protein 7 (Homo sapiens), Q969H0. AlphaScreen FBW7–phospho-cyclin E peptide binding, activator screen. normalized activity (activation), % at 26.1 µM. 650,000 tested, 0.13% active; in the data active means normalized activity above about 1.9%;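 further: purified mutant Fbw7 with reduced substrate affinity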
Target sequence (Q969H0 whole entry, looked up): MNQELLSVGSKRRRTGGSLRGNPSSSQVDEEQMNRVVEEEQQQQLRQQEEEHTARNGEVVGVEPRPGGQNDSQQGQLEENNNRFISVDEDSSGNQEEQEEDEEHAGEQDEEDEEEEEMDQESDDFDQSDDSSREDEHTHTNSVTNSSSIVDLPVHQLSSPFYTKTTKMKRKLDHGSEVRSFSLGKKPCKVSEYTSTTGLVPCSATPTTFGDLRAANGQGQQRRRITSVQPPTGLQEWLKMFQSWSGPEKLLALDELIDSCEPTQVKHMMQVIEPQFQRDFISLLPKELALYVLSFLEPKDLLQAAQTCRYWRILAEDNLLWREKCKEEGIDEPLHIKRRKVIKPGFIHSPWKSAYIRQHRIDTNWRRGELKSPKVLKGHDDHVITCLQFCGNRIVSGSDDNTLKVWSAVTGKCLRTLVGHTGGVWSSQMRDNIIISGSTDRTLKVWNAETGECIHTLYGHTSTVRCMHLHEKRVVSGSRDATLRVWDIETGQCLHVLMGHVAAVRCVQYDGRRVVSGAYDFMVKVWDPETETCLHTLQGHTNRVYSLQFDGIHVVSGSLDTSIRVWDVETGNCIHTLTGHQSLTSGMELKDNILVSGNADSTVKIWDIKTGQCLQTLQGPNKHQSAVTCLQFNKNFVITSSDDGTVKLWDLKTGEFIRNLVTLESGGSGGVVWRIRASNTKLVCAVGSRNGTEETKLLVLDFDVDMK
GPR151 activ: activators of human GPR151, primary screen, cell-based, PathHunter beta-arrestin, luminescence | G-protein coupled receptor 151 (Homo sapiens), Q8TDV0 | PathHunter beta-arrestin GPR151 cells | activation, % at 11.2 µM | 650,000 tested, 1% active; in the data active means activation above about 4.9%
TEAD-YAP block: TEAD-YAP interaction inhibition, primary screen, TEAD-YAP interaction inhibitor project, luminescence, HEK-TIYL cells | AID 1259422, 2018 | TEAD-Gal4/YAP UAS-luciferase luminescence | 640,000 tested, 1.4% active | inhibition, % at 9.12 µM; in the data active means inhibition above about 32%
GPR151 conf act: GPR151 activators, triplicate retest, confirmation, cell-based, PathHunter beta-arrestin, luminescence; 6,700 tested, under 10 active; shares compounds with GPR151 activ; GPR151 PathHunter beta-arrestin cells, 90 min; % of EA-reagent control over plate median; activation, % at 11.2 µM;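 active means mean percent activation across replicates above the confirmation screen cutoff of 4.91%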
GPR119 ag: GPR119 activators in beta-arrestin cells, counter-screen for GPR151 activator project, cell-based, PathHunter beta-arrestin, luminescence, triplicate; shares compounds with GPR151 activ; 90 min; 0 = compound-well median, 100 = enzyme-acceptor control; activation, % at 11.2 µM; 6,700 tested, 0.3% active; AID 1508611, 2020;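 active means mean percent activation in the counterscreen above 29.09%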;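 further: counterscreen on off-target GPR119 to flag nonselective hits from the GPR151 activator screen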
Large screens that a line does not name were inactive (follow-up assays come after a bar, where shown); ! = not active in a repeat.

O=C(COc1ccc(Cl)cc1)Oc1ccc2c3c(c(=O)oc2c1)CCC3	none
CC(C)n1c(-c2csc3ccccc23)nc2c(NCCCN3CCCC3=O)ncnc21	GPR151 activ 6.8 | GPR151 conf act inactive | GPR119 ag inactive
O=C(NCc1ccccc1F)c1ccc(N2CCC(NCCN3CCNC3=O)CC2)cc1	none
COc1cc(-c2c(C#N)c(N)n3c(nc4ccccc43)c2C#N)ccc1OCCCC#N	GPR151 activ 7.3 | GPR151 conf act inactive | GPR119 ag inactive
Cc1cc(-c2cnc(N3CCCC3)nc2C2CCN(S(C)(=O)=O)CC2)on1	none
Cc1ccccc1OCCCC(=O)Nc1nc(-c2ccccc2)cs1	GPR151 activ 7.1 | GPR151 conf act inactive | GPR119 ag inactive
CCC1CN(CCNC(=O)/C=C/c2cccs2)Cc2cc(OC)ccc2O1 (stereo not given)	none
COCCC(=O)N1CCCC(c2[nH]ncc2-c2cccc3ccccc23)C1 (stereo not given)	none
COc1ccc(NC2=C(C(C)=O)C(c3ccc(N(C)C)cc3)C(C(C)=O)C(C)(O)C2)cc1 (stereo not given)	GPR151 activ 13 | GPR151 conf act inactive | GPR119 ag inactive
CCN(CC)CCNc1c2c(nc3nnnn13)CCCC2	none
O=C(c1ccc(F)cc1)N1CCN(Cc2ccc(Cl)cc2)CC1	none
CC1CC(C)CN(C(=O)CN2C(=O)NC(Cc3ccccc3)(Cc3ccccc3)C2=O)C1 (stereo not given)	GPR151 activ 5.0 | GPR151 conf act inactive | GPR119 ag inactive
S=C(NCC1CCCO1)Nc1ccc(I)cc1 (stereo not given)	none
CCc1cc2c(=O)c(-c3ccc4c(c3)OCO4)coc2cc1OC(C)=O	none
CCOC(=O)C(C)NC(=O)CCc1nnc2ccc(N3CCC(C)CC3)nn12 (stereo not given)	GPR151 activ 5.4 | GPR151 conf act inactive | GPR119 ag inactive
COCCn1c(SC)nnc1-c1ccccc1	none
CNc1oc(-c2cccs2)nc1S(=O)(=O)c1ccccc1	GPR151 activ 5.1 | GPR151 conf act inactive | GPR119 ag inactive
CCCCC(=O)NC(c1ccco1)c1cc([N+](=O)[O-])c2cccnc2c1O (stereo not given)	none
CN(C)c1ccc2nc3c(nc2c1)C(=O)c1ccccc1C3=O	none
CC(OC(=O)c1ccco1)C(=O)NCc1ccccc1 (stereo not given)	none
CCOc1ccc(NC(=O)c2nnn(-c3ccccc3OC)c2C)cc1	GPR151 activ 5.7 | GPR151 conf act inactive | GPR119 ag inactive
O=C(CN1CCN(C(=O)c2ccccc2)CC1)Nc1ccc(Br)cn1	GPR151 activ 5.6 | GPR151 conf act inactive | GPR119 ag inactive
OCCNc1nc(Nc2ccc(C(F)(F)F)cc2)nc2nc[nH]c12	none
Cc1ccc(C(=O)N2CCN3C(=O)[C@H](CC(C)C)NC(=O)[C@H]3C2)cc1F	none
Cc1cc2c(c(=O)o1)C(c1ccccc1I)C(C#N)=C(N)O2 (stereo not given)	none
CCOc1ccc(N2CC(C(=O)Nc3ccc(Br)cc3CC)CC2=O)cc1 (stereo not given)	GPR151 activ 4.9 | GPR151 conf act inactive | GPR119 ag inactive
CC(CN1c2ccccc2Sc2ccccc21)N(C)C (stereo not given)	GPR151 activ 7.4! | GPR151 conf act inactive | GPR119 ag inactive
Cc1cnc(NCc2ccc3c(c2)OCO3)nc1Nc1ccc2c(c1)OCO2	none
Nc1ncc(Cc2cccc([N+](=O)[O-])c2)s1	GPR151 activ 5.4 | GPR151 conf act inactive | GPR119 ag inactive
CCc1cccc(NC(=O)CN(C2=NC3CS(=O)(=O)CC3S2)c2cccc(C)c2)c1 (stereo not given)	GPR151 activ 13 | GPR151 conf act inactive | GPR119 ag inactive
COC(=O)C1=CN(CC2CCCO2)C=C(C(=O)OC)C1c1cccc(Cl)c1 (stereo not given)	none
CC(=O)c1cccc(S(=O)(=O)Nc2ccccc2CO)c1	none
c1cc(-n2cnc3c(Nc4ccc5c(c4)OCO5)nc(N4CCN(Cc5ccc6c(c5)OCO6)CC4)nc32)cs1	none
CC1CCN(c2cc(N3CCN(S(=O)(=O)c4ccccc4)CC3)c([N+](=O)[O-])cc2F)CC1	none
CCOc1ccc(NC(=O)N2CCC(Cn3cnc4cc(C)c(C)cc43)CC2)cc1	GPR151 activ 5.8 | GPR151 conf act inactive | GPR119 ag inactive
COc1ccc(OC(C)C(=O)Nc2ccc(C)cc2C)cc1 (stereo not given)	none
COC(=O)c1ccccc1NC(=O)CSc1n[nH]c(-c2ccccc2)n1	GPR151 activ 5.0 | GPR151 conf act inactive | GPR119 ag inactive
Cc1ccc(Sc2ccc3noc4c3c2C(=O)c2ccccc2-4)cc1	GPR151 activ 11 | GPR151 conf act inactive | GPR119 ag inactive
CCC1(C)Cc2c(sc3nc(SCC(N)=O)[nH]c(=O)c23)CO1 (stereo not given)	none
O=C1[C@H]2[C@H]3[C@H](O)[C@H](O)C/C(=N\OCc4ccccc4)[C@H]3CC[C@H]2C(=O)N1C1CCCCC1	GPR151 activ 5.8 (no result: TEAD-YAP block) | GPR151 conf act inactive | GPR119 ag inactive
CCc1nnc(NS(=O)(=O)c2ccc(NC(=O)CN3C(=O)c4ccccc4C3=O)cc2)s1	GPR151 activ 7.4 | GPR151 conf act inactive | GPR119 ag inactive
CC(=O)N1CCN(Cc2ccccc2Br)CC1	GPR151 activ 7.9 | GPR151 conf act inactive | GPR119 ag inactive
O=C(Nc1ccc2c(c1)N(C(=O)c1ccco1)CC2)c1cccs1	none
Cc1ccc(C(=O)Nc2nnc(S(=O)(=O)N3c4ccccc4CC3C)s2)cc1 (stereo not given)	GPR151 activ 5.6 | GPR151 conf act inactive | GPR119 ag inactive
COC(=O)C(CCSC)NC(=O)c1ccccc1F (stereo not given)	GPR151 activ 6.9 | GPR151 conf act inactive | GPR119 ag inactive
CCOc1ccccc1C1C(C(=O)OC)=C(N)OC2=C1C(=O)CCC2 (stereo not given)	GPR151 activ 6.0 | GPR151 conf act inactive | GPR119 ag inactive
Nc1nc(SCC(=O)Nc2ccc(S(=O)(=O)N3CCOCC3)cc2)n[nH]1	none
COC(=O)c1c(NC(=O)c2cc([N+](=O)[O-])ccc2Cl)sc(C)c1C	none
COc1cc2ncn(C)c2cc1OC	none
Cc1ccc(OC(=O)c2ccc(N3C(=O)c4cccc([N+](=O)[O-])c4C3=O)cc2)cc1C	GPR151 activ 5.9 | GPR151 conf act inactive | GPR119 ag inactive
COc1ccc(NC(=O)CCS(=O)(=O)c2ccc3c(c2)SCC(=O)N3)cc1OC	none
Cc1cnc(Nc2nccc3ccccc23)nc1Nc1ccc(N2CCOCC2)cc1	GPR151 activ 6.0, TEAD-YAP block 50 | GPR151 conf act inactive | GPR119 ag inactive
O=C(NCCCN1CCCC1=O)c1ccc2c(=O)n(CCc3ccccc3)c(=O)[nH]c2c1	none
